Measurements published in PubChem BioAssay AID1053173 (Broad Institute, 2014).
About 390 (26%) of roughly 1,500 compounds were called active. How the calls were made is not given here. A selection follows. A call without a number means that no potency is given here. Potency and affinity values are given separately.

target: Histone-lysine N-methyltransferase NSD2 (Homo sapiens) (UniProt O96028); assay: NSD2 methyltransferase inhibitors, dose response, biochemical, AlphaScreen, cherry-picked samples (AID 1053173); details: NSD2 H4 peptide methylation, 120 min; series mostly up to 10 µM
Sequence (O96028 whole entry, looked up): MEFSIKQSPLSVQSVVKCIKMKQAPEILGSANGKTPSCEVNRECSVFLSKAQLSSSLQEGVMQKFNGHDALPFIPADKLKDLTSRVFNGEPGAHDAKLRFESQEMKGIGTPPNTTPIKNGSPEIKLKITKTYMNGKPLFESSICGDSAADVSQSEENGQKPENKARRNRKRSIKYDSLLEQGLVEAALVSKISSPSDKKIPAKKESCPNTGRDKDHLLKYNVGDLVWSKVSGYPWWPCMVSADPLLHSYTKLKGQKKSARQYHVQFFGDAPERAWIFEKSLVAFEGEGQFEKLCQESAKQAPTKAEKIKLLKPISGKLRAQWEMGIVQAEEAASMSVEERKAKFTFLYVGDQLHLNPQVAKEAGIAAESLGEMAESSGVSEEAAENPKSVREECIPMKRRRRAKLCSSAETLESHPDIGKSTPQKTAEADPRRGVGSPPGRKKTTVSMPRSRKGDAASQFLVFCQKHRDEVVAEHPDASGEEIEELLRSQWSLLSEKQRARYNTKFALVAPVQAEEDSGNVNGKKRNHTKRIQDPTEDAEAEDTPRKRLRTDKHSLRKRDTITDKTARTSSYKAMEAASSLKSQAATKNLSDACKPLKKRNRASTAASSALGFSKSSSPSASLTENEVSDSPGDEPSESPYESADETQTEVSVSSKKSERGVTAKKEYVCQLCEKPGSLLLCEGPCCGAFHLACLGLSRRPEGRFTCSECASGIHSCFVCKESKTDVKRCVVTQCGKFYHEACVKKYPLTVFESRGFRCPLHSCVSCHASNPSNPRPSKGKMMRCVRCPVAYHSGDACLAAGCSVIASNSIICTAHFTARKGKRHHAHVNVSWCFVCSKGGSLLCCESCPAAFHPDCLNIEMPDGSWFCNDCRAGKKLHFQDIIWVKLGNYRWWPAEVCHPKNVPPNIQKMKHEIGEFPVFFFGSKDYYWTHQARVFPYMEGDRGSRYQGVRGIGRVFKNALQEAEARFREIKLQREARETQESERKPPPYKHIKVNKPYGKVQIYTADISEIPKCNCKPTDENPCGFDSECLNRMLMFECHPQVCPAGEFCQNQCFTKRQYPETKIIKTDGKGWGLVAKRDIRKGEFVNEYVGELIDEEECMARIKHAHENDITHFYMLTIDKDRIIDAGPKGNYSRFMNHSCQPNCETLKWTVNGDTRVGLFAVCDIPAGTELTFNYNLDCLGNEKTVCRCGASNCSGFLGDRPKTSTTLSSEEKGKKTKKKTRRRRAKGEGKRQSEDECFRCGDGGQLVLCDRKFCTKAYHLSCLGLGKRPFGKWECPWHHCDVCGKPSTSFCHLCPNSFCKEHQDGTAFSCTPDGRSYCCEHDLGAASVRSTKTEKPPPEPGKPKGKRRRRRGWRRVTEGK

SMILES	outcome
CC1(C)Cc2c(c(-c3ccco3)[nH]c(=O)c2C#N)CS1	inactive
CCc1ccc(-c2cc(C)no2)cc1S(=O)(=O)N1CCN(c2ccc(F)cc2)CC1	inactive
COc1ccc(NC(=O)CC2C(=O)NCCN2C(=O)c2ccc(N(C)C)cc2)cc1 (configuration not stated)	inactive
Cc1cc(NC(=O)CSc2nc3ccccc3cc2C#N)no1	inactive
O=C(Nc1ccc(O)cc1)C1CC=CCC1 (configuration not stated)	inactive
CC1CN(Cc2nc3c(c(=O)n(C)c(=O)n3C)n2CCCc2ccccc2)CC(C)O1 (configuration not stated)	inactive
O=C(OCc1cccc2ccccc12)C1CC(=O)N(c2ccccc2)C1 (configuration not stated)	inactive
COc1cccc2c1N1C(=O)c3c(C(=O)O)cccc3C1CC2(C)C (configuration not stated)	inactive
COc1ccc(C2C(C(=O)c3ccco3)=C(O)C(=O)N2CC2CCCO2)cc1OC (configuration not stated)	inactive
CCOC(=O)c1c(NC(=O)COC)sc2c1CCCC2	inactive
CCN(C(=S)Nc1ccc(C(C)=O)cc1)C1CCCCC1	inactive
CC1CN(Cc2cc(=O)n3ccsc3n2)CC(C)O1 (configuration not stated)	inactive
CC(C)CN(C(=O)COC(=O)c1ccc([N+](=O)[O-])s1)c1c(N)n(Cc2ccccc2)c(=O)[nH]c1=O	inactive
COCCn1c(N)c(N(Cc2ccccc2)C(=O)c2cc(=O)[nH]c3ccccc23)c(=O)[nH]c1=O	inactive
CCn1c(SCC(=O)N2CCCCC2)nc2c1c(=O)n(C)c(=O)n2C	inactive
CCOC(=O)C1=C(C)N(C)C(=S)NC1c1ccccc1Cl (configuration not stated)	inactive
COc1cc(/C=C2\SC(N)=NC2=O)cc(Cl)c1O	inactive
O=C(CCc1nnc(-c2ccccc2)o1)NCc1cc(F)ccc1F	inactive
CCNC(=O)C1CCCN(C(=O)c2ccccc2OC(F)(F)F)CC1 (configuration not stated)	inactive
Cc1ccccc1N1CC(C(=O)Nc2ccc(S(=O)(=O)N3CCOCC3)cc2)CC1=O (configuration not stated)	inactive
COc1ccc(NS(=O)(=O)c2cc(NC(=O)COc3ccccc3)ccc2N2CCOCC2)cc1	inactive
Cc1ccc(S(=O)(=O)c2ccc(Cl)cc2)cc1S(=O)(=O)N1CCOCC1	inactive

SMILES	outcome
O=C(CN1CCOCCOCCN(CC(=O)Nc2ccccc2)CCOCC1)Nc1ccccc1	inactive
Cc1ccc(/C=N/NC(=O)c2cc3ccccc3cc2O)o1	inactive
CCN(Cc1ccccc1)Cc1c(C)[nH]c2c(C)c(C)ccc2c1=O	inactive
CCCc1cc(=O)n(-c2nc3ccccc3s2)[nH]1	inactive
CC1(C)Cc2c(c(-c3ccco3)[nH]c(=O)c2C#N)CO1	inactive
O=C(CSc1nc(-c2ccccc2)c(-c2ccccc2)o1)N1CCCCC1	inactive
CCOC(=O)c1ccc(N=c2scc(C)n2CC)cc1	inactive
CC1(C)CC(N=C2C=CC3=NC45CCCCC4CC4=C(CCCC4)N5C3=C2)CC(C)(C)N1 (configuration not stated)	inactive
COc1ccc(N=c2scc(C)n2CCCN2CCCC2=O)cc1	inactive
CCOC(=O)Nc1ccc(=O)n(Cc2c(Cl)cccc2Cl)c1	inactive
CN(C(=S)NC(=O)C1(C)CC1(Cl)Cl)c1ccccc1 (configuration not stated)	inactive
O=C(NNC(=O)c1ccc(Cl)nc1)c1ccc(Br)cc1	inactive
Oc1ccc(/C=N/N2CCOCC2)c(O)c1O	inactive
Nc1cc(=O)[nH]c(SCC(=O)Nc2ccc(Cl)c(Cl)c2)n1	inactive
Cc1ccc(NC(=S)N2CCC(NC(=O)c3ccc(F)cc3)CC2)cc1	inactive
COCC(C)n1c(SCC(=O)NC2CCCCC2C)nc2ccccc2c1=O (configuration not stated)	inactive
Cc1cccc(-n2c(Cn3nc(C)c([N+](=O)[O-])c3C)n[nH]c2=S)c1	inactive
Cc1csc(SCC(=O)Nc2ccc3c(c2)OCCO3)n1	inactive
COC(=O)c1ccccc1-c1ccc(C(c2c(C)[nH][nH]c2=O)c2c(C)[nH][nH]c2=O)o1	inactive
Cc1[nH][nH]c(=O)c1C(c1ccc(-c2ccc(C(=O)O)cc2)o1)c1c(C)[nH][nH]c1=O	inactive
Cc1cccc(C(=O)NCc2nnc(SCC(=O)Nc3nnc(C)s3)n2C)c1	inactive
O=c1c2cnn(-c3ccccc3)c2nc(-c2ccco2)n1-c1ccccc1	inactive

SMILES	outcome
Cc1ccc(S(=O)(=O)NC(C(=O)N2CCN(S(=O)(=O)c3cccc(F)c3)CC2)C(C)C)cc1 (configuration not stated)	inactive
Cc1ccccc1NCC(=O)Nc1cc(S(=O)(=O)N2CCCCC2)ccc1C	inactive
COc1ccccc1OCC(=O)Nc1ccc(S(=O)(=O)N2CCCC2)cc1	inactive
Cc1ccc(S(=O)(=O)N(C)CC(=O)NCCCn2ccnc2)cc1	inactive
CN(c1ccccc1)c1ncnc2c1ncn2C	inactive
COc1ccc2c(c1)Cc1sc(NC(C)=O)nc1-2	inactive
Cc1nn(-c2ccccn2)c2c1C(=O)C(Br)CC2 (configuration not stated)	inactive
CC(=O)c1ccc(N(CC(=O)NCCc2ccccc2)C(=O)c2csnn2)cc1	inactive
O=C(OCc1ccc([N+](=O)[O-])cc1)c1cc(=O)c2ccccc2o1	inactive
COc1ccccc1N(CC(=O)NCC1CCCO1)C(=O)CNS(=O)(=O)c1ccc(C)cc1 (configuration not stated)	inactive
O=C1c2ccccc2C(=O)N1CCC(c1ccc(F)cc1)c1ccco1 (configuration not stated)	inactive
COc1ccc(Cc2nnc(NC(=O)C3CC(=O)N(c4ccc(OC)cc4)C3)s2)cc1 (configuration not stated)	inactive
O=C(CN(C(=O)c1csnn1)c1ccc(F)c(Cl)c1)NC1CCCCC1	inactive
Cc1nc(N)sc1-c1nnc(SCC(=O)Nc2ccccc2C(F)(F)F)n1C	inactive
CC(C)(C)NC(=O)COC(=O)c1ccc2c(c1)C(=O)N(Cc1ccco1)C2=O	inactive
CC1=NN(c2ccccc2)C(=O)/C1=C/N(C)C	inactive
Cn1c(=O)[nH]c(=O)c2c1nc(N/N=C/c1ccncc1)n2Cc1ccc(F)cc1	inactive
Cc1ccc(-c2csc3nc(CN(C)Cc4ccccc4)[nH]c(=O)c23)cc1	inactive
CCC(CC)c1nnc(NC(=O)CCS(=O)(=O)Cc2ccccc2)s1	inactive
CCCCn1cnc2c(=S)nc(N)[nH]c21	inactive
CCn1cc(/C=N\NC(=O)C2(C)CC2(Cl)Cl)c(C)n1 (configuration not stated)	inactive
NNC(=O)c1nc(-c2ccccc2)cc(-c2ccccc2)n1	inactive

SMILES	outcome
CC12CCC(C)(c3nc4ccccc4nc31)C2(C)C	inactive
Cc1cc(C)n(CCC(=O)N2CCN(S(=O)(=O)c3ccccc3)CC2)n1	inactive
Cc1cccc2c(N=NC(=O)c3ccc(NS(=O)(=O)c4cccs4)cc3)c(O)[nH]c12	inactive
Cc1cc(S(=O)(=O)NCc2cccnc2)ccc1F	inactive
O=C(COc1ncnc2c(Cl)cc(Cl)cc12)N1CCCCC1	inactive
Cn1ncc2c(Nc3cccc4ccccc34)ncnc21	inactive
O=C(NCCN1CCOCC1)NC1(C(F)(F)F)Oc2ccccc2O1	inactive
CCCCc1ccc(NC(=O)CSc2nc(=O)n(CCN(CC)CC)c3c2CCCC3)cc1	inactive
Cc1cc(SCC(=O)Nc2cccnc2Cl)nc2ccccc12	inactive
COc1ccc(C(=O)Nn2c(SCC(=O)c3ccc(Cl)cc3)nc3ccccc3c2=O)cc1	inactive
Cc1ccc(-c2cc(C(=O)N/N=C/c3ccccc3)n[nH]2)o1	inactive
Cc1cc(=O)[nH]c(N/N=C/c2c(C)nn(-c3ccccc3Cl)c2Cl)n1	inactive
Cc1ccc(O)c(NC(=O)c2cc3nc4c(c(C(F)(F)F)n3n2)CCc2ccccc2-4)c1	inactive
O=C(Nc1cc(F)ccc1F)N1CCN(c2ccnc3cc(Cl)ccc23)CC1	inactive
COc1ccc(C(=O)C(OC(=O)c2ccc(C)c(NC(C)=O)c2)c2ccccc2)cc1 (configuration not stated)	inactive
COCCN(C(=O)CNC(=O)c1ccco1)C(C(=O)NC1CCCC1)c1ccc(OC)cc1 (configuration not stated)	inactive
CC1(C)NC(=O)N(CCCOc2ccccc2Br)C1=O	inactive
CCOc1cc(NC2CS(=O)(=O)CC2O)c(OCC)cc1NC(=O)c1ccccc1 (configuration not stated)	inactive
Cc1ccc(N2C(=O)N(CC(=O)Nc3cccc([N+](=O)[O-])c3C)C(=O)C2C)cc1 (configuration not stated)	inactive
Cc1ccc(NC(=O)CCC(=O)OCC(F)(F)C(F)F)cc1	inactive
Cc1ccc(NC(=O)CCn2c(=O)oc3ccccc32)cc1	inactive
O=C(CC(=O)Nc1ccc(Cl)cc1)N/N=C\c1cccc(F)c1	inactive

SMILES	outcome
CNS(=O)(=O)c1cc(NC(=O)CCCNC(=O)c2ccc(Cl)cc2)ccc1C	inactive
O=C(NNC(=O)c1ccc(NC(=O)C2CC2)cc1)c1ccc(F)cc1	inactive
CC1CCN(CCC(=O)Nc2ccccc2)CC1	inactive
CC1CCCCC12NC(=O)N(CC(=O)NC(=O)NCc1ccco1)C2=O (configuration not stated)	inactive
COc1cccc(CNC(=S)Nc2ccc(Cl)cc2C)c1	inactive
O=[N+]([O-])c1ccccc1-c1ccc(C(=S)N2CCCC2)o1	inactive
Cn1cc(-c2ccccc2C(N)=O)c(=O)c2ccccc21	inactive
CC1CCCC(NC(=O)COC(=O)c2c[nH]c(=O)[nH]c2=O)C1C (configuration not stated)	inactive
O=C(OCc1cnc(Cl)s1)c1cccs1	inactive
Cc1ccc(N2CS(=O)(=O)/C(=C/N(C)C)C2=O)cc1	inactive
Cn1c(CSCc2ccccc2)nnc1SCC(=O)Nc1nccs1	inactive
O=C(CC1C(=O)N(c2ccccc2)C(=S)N1c1ccccc1)c1ccc(Br)cc1 (configuration not stated)	inactive
CCn1c(O)c(/C=N/n2cnnc2)sc1=S	inactive
CCOc1ccc(-c2nnc(SCc3nc4ccccc4[nH]3)n2N)cc1	inactive
CCOC(=O)C(Oc1ccc2c(-c3ccc(OC)cc3)cc(=O)oc2c1C)c1ccccc1 (configuration not stated)	inactive
CCOC(=O)c1c(C#N)c(SCC(=O)Nc2ccc(OC)cc2)nc2c1CN(CC)CC2	inactive
COc1ccc(OCCSc2nnc(CCNC(=O)c3ccc(Cl)c(Cl)c3)n2C)cc1	inactive
COc1cccc(CN2C(=O)C(C)N(C(=O)c3c(F)cccc3F)c3ccccc32)c1 (configuration not stated)	inactive
CN1CCN(c2ccc(S(=O)(=O)N3CCOCC3)cc2NC(=O)COc2ccc(F)cc2Cl)CC1	inactive
